From PubChem BioAssay
Sm TGR inh: qHTS Assay for the Inhibitors of Schistosoma Mansoni Peroxiredoxins; Potency, µM (top dose mostly 114 µM), inactives show top-dose activity change, negative = inhibition, hits mostly inhibitors; 360,000 compounds, 3% hits; AID 485364, 2010; Schistosoma mansoni thioredoxin glutathione reductase (TGR), Q962Y6; purified TGR, DTNB reduction, TNB absorbance 405 nm; also: potency is read from the fitted curve at half-maximal effect; % is scaled to controls: 0 for no effect and ±100 for the full control effect; nearly all actives have a fitted effect of over 60% in size
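TGR 20 nM + NADPH 100 uM (dispensed conc.), cpd preinc 15 min RT; start with NADPH (500 uM addition) then DTNB (15 mM addition). Kinetic TNB absorbance, 405 nm filter. Four-parameter Hill fit across titration.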
Shiga toxin inh: A qHTS for Small Molecule Inhibitors of Shiga Toxin; Vero cells, Shiga toxin protein synthesis inhibition reporter; inhibition, % at 38.7 µM; 290,000 compounds, 9.2% hits; AID 2315, 2010; in the data active = inhibition mostly above about 28%, no sharp cut-off; inactive = mostly below about 43%; also: 0% is about no effect
Pf growth 48h: Primary qHTS for delayed death inhibitors of the malarial parasite plastid, 48 hour incubation | P. falciparum luciferase growth in erythrocytes, 48 h | 310,000 compounds, 5.9% hits | Potency, µM (series often up to 28.7 µM), without a hit: at the top dose activity change, negative = inhibition, most hits filed as inhibitors; also: potency is read from the fitted curve at half-maximal effect; % is scaled to controls: 0 for no effect and ±100 for the full control effect
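Luciferase-expressing parasites in RBCs, 2% Hct / 0.1% parasitemia final; RPMI 1640 + 0.5% Albumax; 37 C, 5% CO2, one generation; luminescence read-out, lower signal = inhibition.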
NS1 function inh: qHTS Assay for Inhibitors of Influenza NS1 Protein Function | Potency, µM (titrated, usually from 46.1 µM), inactives show top-dose activity, positive = more growth | 270,000 compounds, 0.4% hits; calls by dose curve; also: potency is read from the fitted curve at half-maximal effect; actives are rising curves; nearly all actives have a fitted effect of over 50% in size
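In this qHTS, NS1 from influenza A is expressed in budding yeast, where it slows growth. Cells are switched from glucose to 2% galactose medium (pH 6.0, -URA), treated with compound, and growth recovery is read at OD600.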
CHX counter: Cycloheximide Counterscreen for Small Molecule Inhibitors of Shiga Toxin; cell reporter, cycloheximide protein synthesis inhibition counterscreen; max response, %; 300,000 compounds, 12% hits; in the data active = max response mostly above about 13%, no sharp cut-off; inactive = mostly below about 14%; also: read at 38.3 µM for the half of the compounds with a filed dose; 0% is about no effect
Pf growth 96h: Primary qHTS for delayed death inhibitors of the malarial parasite plastid, 96 hour incubation; P. falciparum luciferase reporter growth, 96 h; Potency, µM (doses to about 28.7 µM), inactives show top-dose activity change, negative = inhibition, hits mostly inhibitors; 320,000 compounds, 6.9% hits; AID 504834, 2011; also: potency is read from the fitted curve at half-maximal effect; % is scaled to controls: 0 for no effect and ±100 for the full control effect
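Two-generation exposure (96 h) targets delayed-death phenotype. Reporter parasites carrying integrated firefly luciferase, in red cells at 2% hematocrit and 0.05% parasitemia final, kept at 37 C, 5% CO2; luminescence loss indicates inhibition.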
* marks the source's active call; other numbers are inactive results; ? = inconclusive; . = no result given. An excerpt weighted towards active compounds, which were near 21% of everything screened. Unless noted, calls follow the shape of the dose curve; as a rule, active = well fitted curve in the direction sought with a large enough effect; inconclusive = small, poorly fitted or top-dose-only effect, or another doubt; inactive = no such curve, though single readings can be large; an effect the other way counts as inactive or inconclusive.

SMILES | Sm TGR inh | Shiga toxin inh | Pf growth 48h | NS1 function inh | CHX counter | Pf growth 96h
COc1cccc(NC(=O)Nc2ccncc2)c1 | 3% | 23 | 10µM* | 5% | 17* | -6%
O=C(Nc1cccc(F)c1)c1cccnc1 | -17% | -8 | -1% | -9% | -3 | 7.4µM*
COc1ccc(-c2ncc3ccccn23)cc1 | -31% | 145* | 80% | -2% | 41* | .
O=C(NCc1ccco1)Nc1ccccc1Cl | 0% | 74* | 53% | -6% | 18* | .
Cc1ccc2[nH]c(=O)c(CN(Cc3nnnn3C3CCCC3)C3CCCCC3)cc2c1 | 0% | 1 | 1% | -51% | -1 | .
COC(=O)c1ccc(COC(=O)CCC(=O)c2cccs2)cc1 | 0% | 121* | 30% | -4% | 62* | 73%
CCC1CCCCN1C(=O)CCc1nnc(C2CCCCC2)o1 (stereo not drawn) | -1% | 66* | -7% | -1% | 47* | ?
COc1cccc(N=Nc2ccc3cccnc3c2O)c1 | -17% | 62* | . | -94% | 30* | ?
O=C1CN(C(=O)CSc2nc3ccccc3c(=O)n2CC2CCCO2)c2ccccc2N1 (stereo not drawn) | -7% | -2 | -21% | . | 12 | ?
O=[N+]([O-])c1ccc(S(=O)(=O)NCCN2CCOCC2)cc1 | 13% | 51* | -25% | 5% | 2 | 20%
COc1ccc(C)cc1NC(=O)C(CCS(C)(=O)=O)NC(C)=O (stereo not drawn) | 2% | -11 | 14% | -1% | -3 | 36%
O=c1c2ccccc2[nH]c2ccccc12 | -15% | 3 | 1.7µM* | -24% | 0 | 1.5µM*
COc1cccc(OC)c1C(=O)NNC(=O)c1cccnc1 | 1% | -15 | 39% | 0% | 18* | 29%
CCOc1ccccc1NC(=O)c1ccc(Cl)c(NC(=O)CC(c2ccccc2)c2ccccc2)c1 | -31% | 7 | ? | 21% | -3 | 9.3µM*
Cc1ccc(C(=O)N2CCC(C)CC2)cc1C | ? | 35* | 28% | 6% | 17* | 0%
O=C(c1ccc2oc(CCCc3ccccc3)nc2c1)N1CCCCC1CO (stereo not drawn) | -6% | 55* | 30% | -9% | 38* | -1%
Cc1cc(Br)cc2c1NC(=O)C2(c1c(C)n(C)n(-c2ccccc2)c1=O)c1c(C)n(C)n(-c2ccccc2)c1=O | 45µM* | -6 | ? | -1% | -1 | -3%
CCOc1ccc(NC(=O)CSc2nnc(C3CC3)n2C2CC2)cc1 | 2% | . | 18% | . | . | 20%
Cc1cc(CNC(=O)C2CCC(=O)N(CCc3cccc(F)c3)C2)on1 (stereo not drawn) | 20% | 6 | -2% | -8% | -1 | 13µM*
CN(C)S(=O)(=O)c1cccc(COC(=O)CN2CCCCCC2=O)c1 | 1% | -5 | -2% | 15% | -4 | 20%
O=C(NNS(=O)(=O)c1ccc([N+](=O)[O-])cc1)C(=O)Nc1cccc(C(=O)O)c1 | -6% | 18 | 79% | -9% | 8 | 11%
O=C(Nc1ccc(Br)cc1)c1ccc(Cl)c(S(=O)(=O)N2CCCCCC2)c1 | 13% | . | . | . | . | .
Cc1cc(Cl)ccc1NC(=O)CN1C(=O)C(=O)c2ccccc21 | -3% | . | . | . | . | .
CCCNC(=O)C1CCC(Cn2c(=O)c3sccc3n(Cc3cccc(OC)c3)c2=O)CC1 (stereo not drawn) | -1% | . | . | . | . | .
O=C(c1ccc2nc[nH]c2c1)N1CCN(c2cccc(Cl)c2)CC1 | -1% | -15 | 13µM* | -24% | -2 | 5.9µM*
SMILES | Sm TGR inh | Shiga toxin inh | Pf growth 48h | NS1 function inh | CHX counter | Pf growth 96h
O=C(CNC(=O)c1ccc2c(c1)OCCO2)N/N=C/c1ccc(O)cc1O | -4% | -14 | -5% | 1% | -7 | ?
CCOC(=O)N1CCN(CC(=O)Nc2ccc(Oc3ccccc3)cc2)CC1 | -17% | -15 | 7.4µM* | -47% | -4 | .
C#Cc1ccc(CN2CCC(C(=O)Nc3ccc(Oc4ccccc4)nc3)CC2)cc1 | 0% | -2 | ? | -4% | -1 | 2.3µM*
Cc1ccc2oc(-c3cc(NC(=O)Cc4ccccc4)ccc3Cl)nc2c1 | 1% | . | . | . | . | .
O=C(COc1ccccc1)Nc1ccccc1F | 0% | . | 46% | -16% | 33* | -21%
CCOC(=O)c1c(-c2ccc(C)o2)csc1NC(=O)CN(C)CC(=O)Nc1ccc(C)cc1 | ? | -26 | . | 4% | -5 | ?
COCCCNC(=O)Cn1nc(-c2ccc(C)cc2)ccc1=O | -19% | -10 | 44% | -5% | -3 | ?
CCOC(=O)CCCCC(=O)c1[nH]c(=O)[nH]c1CSc1nnc2c3cc(Br)ccc3n(C)c2n1 | -36% | 3 | 10µM* | . | -2 | 43%
Cc1cc2oc(C(=O)Nc3ccc(S(N)(=O)=O)cc3)cc(=O)c2cc1C | 0% | . | . | . | . | .
CCOC(=O)N1CCC(N2C(=O)c3ccc(C(=O)Nc4ccc(OC)c(OC)c4)cc3C2=O)CC1 | 1% | -14 | 3% | 1% | -2 | 2%
CCOC(=O)c1[nH]c(=O)[nH]c1CSc1nc(C)cc(C)n1 | 35µM* | 25 | ? | 8% | 4 | .
CN(Cc1ccco1)C(=O)c1ccc(S(=O)(=O)N2CCCCCC2)cc1 | 1% | . | 6% | . | . | -30%
O=C(NCCCNC(=O)C(F)(F)C(F)F)C(F)(F)C(F)F | 4% | 18 | 15% | 2% | -4 | 25%
CC(NC(=O)/C=C/c1ccccc1)c1ccccc1 (stereo not drawn) | 10% | -6 | -21% | -2% | -2 | -17%
Cc1cc(C(=O)Nc2ccc(Cl)cc2)c(C)n1Cc1cccs1 | ? | 95* | 228% | 7% | 67* | 9%
COCCOc1ccc(C(F)(F)F)cc1NC(=O)Cc1ccc(S(=O)(=O)N2CCOCC2)s1 | 2% | . | 12µM* | . | . | 8.3µM*
CCCN(CC(=O)Nc1ccccc1C)C(=O)c1cccc(-n2cnnn2)c1 | 8% | -5 | 0% | 1% | -1 | 1%
COc1ccc(C2C(C(=O)N3CCCCC3)CC(=O)N2c2ccc(OC)cc2)cc1 (stereo not drawn) | 2% | 25 | 1.7µM* | -3% | -2 | 9.3µM*
CCOC(=O)C1CCN(CC(=O)c2c(C)[nH]c3cc(C)ccc23)CC1 | 31% | 3 | -30% | -2% | -5 | 89%
Cc1ccc(S(=O)(=O)c2cc3c(=O)n4ccccc4nc3n(CCCN3CCOCC3)c2=N)cc1C | 2% | -7 | ? | 0% | -5 | ?
Cc1cnc(C(=O)Nc2ccc(OC(F)(F)F)cc2)cn1 | -2% | 48* | 107% | -16% | 27* | ?
Cc1ccc(OCCCCn2cnc3ccccc32)c(C)c1 | -16% | 16 | . | -76% | 7 | ?
CC1(C)CC2(CCO1)C(Nc1ccccc1)=NC(=S)N2CC(N)=O (stereo not drawn) | 11% | -11 | -26% | -5% | 2 | -26%
